Compounds without any hit were thinned out: in the full panel of roughly 83,000, 20% have a hit.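 Percent growth is the endpoint: 0 to 100 indicates growth inhibition (40 means 60% inhibition), 0 means no net growth, and negative values indicate cell death.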 Values without a mark were called inactive. The source made the active and inactive calls. Rule for the calls: active = growth percent below 10; inactive = the rest.
Experiments:
Assay in all cases: NCI-60 one-dose screen, 48 h (100 = growth as untreated, 0 = no growth, -100 = all killed)
[1] = system: BT-549 breast; conditions: 10 µM unless noted
[2] = system: MDA-MB-435 melanoma; conditions: 10 µM unless noted
[3] = system: SW-620 colon; conditions: 10 µM unless noted
[4] = system: MCF7 breast; conditions: 10 µM
[5] = system: HCT-116 colon; conditions: 10 µM unless noted
[6] = system: KM12 colon; conditions: 10 µM unless noted
[7] = system: HCC-2998 colon; conditions: 10 µM unless noted

Row | Structure (SMILES) | growth [1] | growth [2] | growth [3] | growth [4] | growth [5] | growth [6] | growth [7]
1 | CC(C)(C)c1ccc(C2CC(=O)C3=C(C2)Nc2ccccc2N(C(=O)c2ccccc2Cl)C3c2ccc(F)cc2)cc1 (stereo not given) | 44.4% | -80.1% (active) | 2.52% (active) | -33.3% (active) | 7.97% (active) | 9.1% (active) | 
2 | O=C(N=Nc1c(O)[nH]c2ccccc12)c1oc2ccccc2c1CN1CCN(c2ccccc2)CC1 | 11.4% | 26.3% | 0.43% (active) | -22.7% (active) | -53.1% (active) | 23.1% | 
3 | O=C(/C=C/c1ccccn1)c1ccc(OCc2nnc(-c3ccc(Cl)cc3)o2)cc1 | 16.5% | -66.2% (active) | -43.6% (active) | -28.3% (active) | -71.6% (active) | -69.9% (active) | 
4 | COc1cccc(C2=NN3C(C2)c2ccccc2OC3c2ccc(/C=C3\SC(=O)NC3=O)cc2)c1 (stereo not given) | 97.1% | 105% | 97.8% | 90.7% | 109% | 94.6% | 
5 | Cc1ccc(N=NC2C(=O)N(c3ccc(Cl)cc3)N(c3ccc(Cl)cc3)C2=O)cc1 | 95.2% | 103% | 96.4% | 85.5% | 97.2% | 90.3% | 
6 | CCCCCCC(O)(c1ccc(F)cc1)C(CN1CCOCC1)c1ccccc1 (stereo not given) | 61.9% | 35.8% | 26.3% | 20.4% | 18.5% | 29% | 
7 | CCN(CC)CCNC(=O)C(Cl)=C1C(Cl)=C(Cl)C(Cl)=C1Cl | 33.3% | 33.9% | 34.7% | 28.7% | 13.9% | 23.6% | 
8 | Cn1c(C(=O)c2cccc3ccccc23)nc2ccccc21 | 13% | 17.4% | 22.4% | 15.6% | 22.7% | 25.9% | 
9 | O=C(/C=C/c1ccc(Cl)cc1)c1ccc(Nc2nc(NCCO)nc(Nc3ccc(Cl)cc3)n2)cc1 | 68% | 62.2% | 62.6% | -31.3% (active) | -78.9% (active) | 18.7% | 
10 | COc1ccc(Cn2c(Br)c3c(c2Br)-c2nc(N)sc2CC3)cc1 | 51.4% | -40.6% (active) | 16% | 17.7% | 17.8% | 29.6% | 
11 | O=S(=O)(Nc1ncccn1)c1ccc(NC2Nc3nc4ccccc4nc3S2)cc1 (stereo not given) | 95.9% | 98.3% | 99.3% | 98.8% | 101% | 106% | 
12 | Cc1ccc(C(=O)c2oc3ccc4c(C)cc(=O)oc4c3c2C)cc1 | 40.8% | 29.7% | 23.2% | 9.99% (active) | 21.7% | 17.8% | 
13 | COc1cc(/C=C/C(=O)c2ccc(Nc3nc(NCCO)nc(N4CCOCC4)n3)cc2)cc(OC)c1OC | 33.5% | 10.1% | 7.8% (active) | 3.22% (active) | 9.47% (active) | 7.4% (active) | 
14 | C[n+]1c2ccccc2nc2ccc(NCCO)cc21 | 105% | 98.4% | 96.6% | 84.8% | 94.2% | 92% | 
15 | COc1ccc(C(=O)C2CC2c2ccc(Cl)cc2)cc1 (stereo not given) | 57.3% | 95.6% | 102% | 103% | 77.1% | 68.7% | 
16 | CCCCC1COc2cccc3c2N1C=C/C3=C\C(=O)N(C)c1ccccc1 (stereo not given) | 50.8% | 69% | 73.4% | 66.7% | 36.1% | 65.2% | 
17 | COc1ccc(-c2cn3c(C(=O)Nc4ccccc4Cl)c(-c4ccccc4)c4c3n2CCCC4)cc1 | 86.4% | 80% | 82.5% | 71.3% | 73.2% | 82.8% | 
18 | Brc1ccc(Nc2nc3ccccc3nc2Nc2ccc(Br)cc2)cc1 | -12.6% (active) | -60.2% (active) | -69.9% (active) | 1.16% (active) | -86.3% (active) | -55.3% (active) | 
19 | O=C(/C=C/c1ccc(C(F)(F)F)cc1)c1ccc(Nc2nc(NCCO)nc(N3CCOCC3)n2)cc1 | 61% | 22.1% | -6.72% (active) | 3.91% (active) | -28.3% (active) | -32.2% (active) | 
20 | Cc1ccc2nc(NC(=O)CSC(=S)N3CCN(c4ccccc4)CC3)sc2c1 | 102% | 111% | 109% | 95% | 95% | 95.1% | 

Row | Structure (SMILES) | growth [1] | growth [2] | growth [3] | growth [4] | growth [5] | growth [6] | growth [7]
21 | O=Cc1c(OCc2cnnn2CC(=O)Nc2ccc(Cl)cc2)ccc2ccccc12 | 90.4% | 104% | 99.2% | 81.5% | 104% | 101% | 
22 | N[C@@H](CC/[N+]([O-])=N/O)C(=O)O | 95.2% | 98.4% | 104% | 93.7% | 99.1% | 104% | 112%
23 | CN(C)/C=C1\SC(=Nc2ccc(Cl)cc2)NC1=O | 104% | 104% | 99.9% | 91% | 104% | 106% | 
24 | O=C(NC(=S)Nc1cccc(NC(=S)NC(=O)c2ccccc2)c1)c1ccccc1 | 58.4% | 61.4% | 74.6% | 58.3% | 67.2% | 68% | 
25 | COc1cc(NC(=O)CCSc2nc3ccccc3c(=O)n2Cc2ccccc2)cc(OC)c1OC | 86% | 89.9% | 93.6% | 84.1% | 83.7% | 87.1% | 
26 | O=C(O)c1cn(C2CC2)c2cc(N3CCN(C(=O)C[n+]4ccccc4)CC3)c(F)cc2c1=O | 102% | 99.9% | 105% | 101% | 99.3% | 103% | 
27 | CCN1C(=O)N(CC)C2C1NN=c1s/c(=C3\C(=O)N(CC(C)(C)C)c4ccccc43)c(=O)n12 (stereo not given) | 21.7% | -21.3% (active) | 42.8% | 20.2% | 7.62% (active) | 17.6% | 
28 | O=C1C(=O)c2c(ccc3ccccc23)-c2ccccc21 | -72.6% (active) | -58.6% (active) | -73% (active) | -47.6% (active) | -53.8% (active) | 18.4% | 
29 | O=C1c2ccc3c4c(ccc(c24)C(=O)N1CCCCO)C(=O)N(CCCCO)C3=O | 63.5% | 3.2% (active) | 10.6% | 28.2% | 28.4% | 95.3% | 
30 | CCN1CCN(C(=S)SCC(=O)Nc2nc3ccc(C)cc3s2)CC1 | 108% | 116% | 109% | 105% | 94.7% | 108% | 
31 | COc1ccc(/C=C2/SC(=O)N(CC(=O)N3CCN(c4cc5c(cc4F)c(=O)c(C(=O)O)cn5C4CC4)CC3)C2=O)cc1 | 96.1% | 102% | 98.2% | 96% | 100% | 105% | 
32 | CC1(C)CC2(C)OC2C2(C1)N=NC(=Nc1ccccc1)O2 (stereo not given) | -19.1% (active) | 59.5% | 23% | 23.9% | 20% | 87.7% | 
33 | Nc1nc(Nc2cccc(F)c2)nc2ccccc12 | 75.7% | 18.6% | 35.1% | 41.5% | 23.1% | 59.2% | 
34 | CCOC(=O)c1cnc2ccc(Cl)cc2c1NCCCN(C)C | 31.6% | 19.6% |  | 7.48% (active) | 12.4% | 17.5% | -13.2% (active)
35 | O=C(Nc1ccccc1O)c1ccc(-c2ccc(Cl)cc2Cl)o1 | 91.7% | 96.9% |  | 87.5% | 68.7% | 78.8% | 96.5%
36 | COc1cc(/C=C2\CCC/C(=C\c3cc(CN4CCOCC4)c(O)c(OC)c3)C2=O)cc(CN2CCOCC2)c1O | 52.5% | 27.4% |  | 21.1% | 23.3% | 9.12% (active) | 62.1%
37 | COc1ccc(-c2nc(-c3ccccn3)c(-c3ccccn3)n2CC(C)C)cc1OC1CCCC1 | 38.5% | 26.9% |  | 10.8% | 14.7% | 8.2% (active) | 24.4%
38 | COc1cc(/C=C/C(=O)c2c(C)nc3ccccc3c2/C=C/c2ccccc2)cc(OC)c1OC | 6.8% (active) | 3.78% (active) |  | 13.7% | -81.8% (active) | -5.07% (active) | 6.52% (active)
39 | Oc1[nH]c2ccccc2c1N=Nc1nnc2n1N=C(c1ccccc1)CS2 | 72.8% | 93.8% |  | 71.9% | 86.4% | 95.2% | 81.3%
